Source: PubChem BioAssay (several laboratories)
The list is not random: actives were taken first. Their share in the collection is about 2%.
bovine MsrA act: bovine methionine sulfoxide reductase A activation; 360,000 tested, 0.3% active; activation, % at 10.6 µM; purified bovine MsrA, absorbance read-out; AID 602163; in the data active = activation above about 7.5%
PKA-R1A activ: activates the PKA-R1A holoenzyme complex. P00514+P68181. PKA-R1A dissociation, Cy5-IP20 fluorescence polarization; scaled: DMSO 0%, 113 µM cGMP 100%. activation, % at 11.4 µM. 340,000 tested, 0.083% active;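 active = percent activation above the mean of all tested compounds plus 3 SD, cut at about 19% in these data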;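 also: higher means more PKAc released from R1A so a rise in polarization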
MsrA inh: inhibits bovine methionine sulfoxide reductase A. purified bovine MsrA, absorbance read-out. inhibition, % at 15.5 µM. 360,000 tested, 0.75% active. AID 651718; in the data active = inhibition above about 4.5%
PKA-R2B activ: PKA-R2B complex activation; PKA-R2B holoenzyme dissociation, Cy5-IP20 fluorescence polarization; R2B truncated from residue 108, S112A mutant; 0% DMSO only, 100% 113 µM cGMP; P22694+P31323; 340,000 tested, 0.079% active; activation, % at 11.4 µM; AID 504700;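 active = activation above a cutoff set at the mean over all compounds plus 3 SD, cut at about 18% in these data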;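 also: higher means more holoenzyme dissociation and a rise in polarization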
Target sequence (P31323 whole entry, looked up, other chains not shown, the tested form may be a part): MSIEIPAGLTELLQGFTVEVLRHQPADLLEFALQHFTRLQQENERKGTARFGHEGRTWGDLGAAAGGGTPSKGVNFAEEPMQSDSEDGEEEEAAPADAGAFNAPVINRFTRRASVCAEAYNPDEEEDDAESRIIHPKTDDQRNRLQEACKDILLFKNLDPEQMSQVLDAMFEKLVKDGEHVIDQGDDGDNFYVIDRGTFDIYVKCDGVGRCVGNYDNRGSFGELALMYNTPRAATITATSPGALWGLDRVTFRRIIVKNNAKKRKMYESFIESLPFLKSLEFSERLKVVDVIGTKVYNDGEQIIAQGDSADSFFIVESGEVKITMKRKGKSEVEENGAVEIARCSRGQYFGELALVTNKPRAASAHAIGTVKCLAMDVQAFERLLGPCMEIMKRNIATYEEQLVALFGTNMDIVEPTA
SUMO Mot1 rescue: SUMOylation pathway inhibition by Mot1-301 growth rescue. S. cerevisiae Mot1-301 growth rescue, ATP luminescence, 38.5C; percent above DMSO median, 100 means doubled. growth rescue, % at 18.8 µM. 320,000 tested, 1% active;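 active = every valid replicate shows activation above 250% relative to neutral control wells; inactive = the rest, any valid replicate at or below 250%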
Each line names hits and unclear results; the compound was inactive in the other large screens.

Cc1ccc(N(C(C)C(=O)Nc2ccc(S(=O)(=O)N3CCOCC3)cc2)S(C)(=O)=O)cc1C (stereo unspecified)	SUMO Mot1 rescue 286
C1CN(CC23CC4CC(CC(C4)C2)C3)CCO1	SUMO Mot1 rescue 344.0
O=C(Nc1nc2ccc(SC(F)F)cc2s1)c1ccc(NS(=O)(=O)c2ccc(F)c(F)c2)cc1	SUMO Mot1 rescue 622
Cc1noc2ncnc(Sc3ccc(Cl)cc3)c12	SUMO Mot1 rescue 323.5
O=[N+]([O-])c1ccc(NCCCN2CCOCC2)c([N+](=O)[O-])c1	SUMO Mot1 rescue 600.4
CCCCCC1(C)NC(=S)N(c2ccccc2)N1 (stereo unspecified)	SUMO Mot1 rescue 300
COC(=O)[C@H](N[C@H](/C=C/c1ccccc1)[C@@H](O)Cc1ccccc1)c1ccccc1	none (no result: bovine MsrA act, PKA-R1A activ, PKA-R2B activ, SUMO Mot1 rescue)
CCN(CC)c1nc(N)c([N+](=O)[O-])c(NCCO)n1	MsrA inh 4.7
CC1CCN(CC(=O)NC(=O)NCc2ccccc2)CC1	SUMO Mot1 rescue 331.5
Cc1ccc(-n2c(C)nnc2SC(C)C(=O)N2CCCC2)cc1 (stereo unspecified)	SUMO Mot1 rescue 285.2
CCOC(=O)c1ccccc1NC(=O)C1CC(=O)N(C(C)(C)C)C1 (stereo unspecified)	none
O=C(N[C@H](C(=O)N1CCC[C@H]1C(=O)NCCc1ccccc1Cl)c1ccccc1)c1ccc(Cl)cc1Cl	none (no result: bovine MsrA act, PKA-R1A activ, PKA-R2B activ, SUMO Mot1 rescue)
CC1CCCCC1NC(=O)C1CCC(CNS(=O)(=O)c2ccc(F)cc2)CC1 (stereo unspecified)	SUMO Mot1 rescue 295
COc1ccc(NC(=O)c2cc(-c3ccccc3OC)on2)cc1	none
COC(=O)C1=C(C)N(Cc2ccc(C(F)(F)F)cc2)C(=NCc2ccc3c(c2)OCO3)NC1c1cccc(Cl)c1 (stereo unspecified)	none (no result: bovine MsrA act, PKA-R1A activ, PKA-R2B activ, SUMO Mot1 rescue)
COc1cc(/C=C2\SC(=S)NC2=O)ccc1OS(=O)(=O)c1ccccc1	none (no result: bovine MsrA act, PKA-R1A activ, MsrA inh, PKA-R2B activ)
CSC1=Nc2ccccc2N=C(N2CCCC2)C1	none (no result: bovine MsrA act, PKA-R1A activ, PKA-R2B activ, SUMO Mot1 rescue)
CCc1nnc(NC(=O)CSc2nc3cccnc3n2Cc2ccccc2)s1	SUMO Mot1 rescue 305
Cc1cccc(NC(=S)N2CCN(c3ccccn3)CC2)c1	none
COCC(=O)N1C[C@H]2CON(C)[C@H]2C[C@H]1c1cccc(-c2cc(Cl)cc(Cl)c2)c1	none (no result: bovine MsrA act, PKA-R1A activ, PKA-R2B activ, SUMO Mot1 rescue)
CCS(=O)(=O)N1CCN(CC2CC3C=CC2C3)CC1 (stereo unspecified)	SUMO Mot1 rescue 348.9
COc1cccc(N=CC2=C(O)CCCC2=O)c1	none
Cc1nc(C)c(C(=O)Nc2cccc(C)c2C)s1	none
COC(=O)C1=C(C)N(Cc2ccc(C(F)(F)F)cc2)C(=NCC2CC2)NC1c1cccc(Cl)c1 (stereo unspecified)	none (no result: bovine MsrA act, PKA-R1A activ, PKA-R2B activ, SUMO Mot1 rescue)
O=S1(=O)N[C@H](Cc2ccccc2)COc2cc(Br)ccc21	none (no result: bovine MsrA act, PKA-R1A activ, PKA-R2B activ, SUMO Mot1 rescue)
Brc1ccc(OCc2ccccc2)c(CNCc2ccncc2)c1	SUMO Mot1 rescue 261.9
O=C(c1ccccc1)c1ccc(OCCCN2CCCC2)cc1	SUMO Mot1 rescue active
COc1cccc(C2/C(=C(\O)c3ccc4c(c3)OCCO4)C(=O)C(=O)N2CCN(C)C)c1 (stereo unspecified)	SUMO Mot1 rescue 352.5
COC(=O)[C@]12C[C@H](CC(=O)N3CCCCC3)C(=O)N(Cc3ccccc3)C1=C[C@H](C1CCCC1)O[C@@H]2C	none (no result: bovine MsrA act, PKA-R1A activ, PKA-R2B activ, SUMO Mot1 rescue)
COc1ccc(CN(C(=O)c2ccco2)c2ccc(C)c(C)c2)cc1	SUMO Mot1 rescue 403.4
COC(=O)[C@]12C[C@H](CC(=O)N3CCC(c4ccccc4)CC3)C(=O)N(CCC3=CCCCC3)C1=C[C@H](COCc1ccccc1)O[C@@H]2C	none (no result: bovine MsrA act, PKA-R1A activ, PKA-R2B activ, SUMO Mot1 rescue)
COc1cc(C(=O)N/C(=C\c2cn(C)c3ccccc23)C(=O)NCCCO)cc(OC)c1OC	MsrA inh 4.7
Cc1cccc(NC(=O)CNC(=O)[C@H](CCc2ccccc2)NC(=O)[C@H]2O[C@@H](n3cnc4c(N)ncnc43)[C@H](O)[C@@H]2O)c1C	none (no result: bovine MsrA act, PKA-R1A activ, PKA-R2B activ, SUMO Mot1 rescue)
O=S(=O)(c1ccc(F)cc1)N1CCCc2nc(-c3ccccc3)ccc21	none (no result: bovine MsrA act, PKA-R1A activ, PKA-R2B activ, SUMO Mot1 rescue)
CCOc1ccc(C2C(C#N)=C(N)Oc3nc[nH]c(=O)c32)cc1OC (stereo unspecified)	SUMO Mot1 rescue 334.4
CC(C)(C)C1CCC(=NNC(=O)c2cc3c(s2)CCCC3)CC1 (stereo unspecified)	SUMO Mot1 rescue 541.6
O=S(=O)(c1ccc(F)cc1)N1CCCc2nc(-c3ccc(Br)cc3)ccc21	none (no result: bovine MsrA act, PKA-R1A activ, PKA-R2B activ, SUMO Mot1 rescue)
COC(=O)C1=C(C)N(C)C(=NCc2ccccc2)NC1c1cccc(Cl)c1 (stereo unspecified)	none (no result: bovine MsrA act, PKA-R1A activ, PKA-R2B activ, SUMO Mot1 rescue)
COc1ccccc1C(=O)NCC(=O)NC(C)CCc1ccccc1 (stereo unspecified)	SUMO Mot1 rescue 340
O=C(c1cncc(Br)c1)N1CCN(S(=O)(=O)c2ccc(Cl)cc2)CC1	SUMO Mot1 rescue 306.3
Cc1nn(C)c(C)c1C1C(C#N)=C(N)OC2=C1C(=O)CCC2 (stereo unspecified)	SUMO Mot1 rescue 311
Cc1ccc(-c2nnn(CC(=O)Nc3cccc4cccnc34)n2)o1	SUMO Mot1 rescue 353
COc1cc2c(C(=O)Nc3ccc4c(c3)OCO4)cn(CC(C)C)c(=O)c2cc1OC	SUMO Mot1 rescue 343.2 (no result: bovine MsrA act, PKA-R1A activ, MsrA inh, PKA-R2B activ)
CCOC(=O)C(=NCCCN1CCOCC1)NNc1cccc(C(F)(F)F)c1	SUMO Mot1 rescue 324.1
O=C1c2cccc3c([N+](=O)[O-])ccc(c23)C(=O)N1c1ccc(Cl)cn1	none
COc1ccc(C(=O)c2c(-c3ccc(OC)cc3)oc3ccc(-c4cc(OC)c(OC)c(OC)c4)cc23)cc1	none
COc1ccc2nc(NC(=O)CSc3nnc(C)n3N)sc2c1	SUMO Mot1 rescue 305.4
O=C(N[C@H](Cc1ccccc1)C(=O)N1CCN(c2ccc(Cl)cn2)CC1)[C@H]1O[C@@H](n2ccc(=O)[nH]c2=O)[C@H](O)[C@@H]1O	none (no result: bovine MsrA act, PKA-R1A activ, PKA-R2B activ, SUMO Mot1 rescue)
CC1(C)CC(=O)c2sc(NC(=O)C(C)(C)C)nc2C1	none
CCCCc1c(-c2ccccc2OC)ncn1Cc1cc(F)cc(F)c1	none (no result: bovine MsrA act, PKA-R1A activ, PKA-R2B activ, SUMO Mot1 rescue)
O=C(CSC1CC(=O)N(CCc2ccccc2)C1=O)Nc1cccc(Cl)c1 (stereo unspecified)	SUMO Mot1 rescue 314.1
COC(=O)Cc1nnn2c1[C@H](C)[C@H](C(C)(C)C)OCC2	none (no result: bovine MsrA act, PKA-R1A activ, PKA-R2B activ, SUMO Mot1 rescue)
O=C(OCc1ccccc1)N1Cc2ccnnc2CC1c1ccccc1-c1ccc(C(F)(F)F)cc1 (stereo unspecified)	none (no result: bovine MsrA act, PKA-R1A activ, PKA-R2B activ, SUMO Mot1 rescue)
COc1ccc(OC)c(NS(=O)(=O)c2ccc(NC(C)=O)cc2)c1	SUMO Mot1 rescue 273.2
COc1cc(C2C3=C(CCCC3=O)Nc3[nH]n(-c4ccccc4)c(=O)c32)ccc1OC(C)=O (stereo unspecified)	MsrA inh 4.6
COC(=O)N/N=C\C=C\c1ccc2c(c1)OCO2	none
Cc1ccc(C(C)C)cc1OCCCCN1CCCC1	SUMO Mot1 rescue 320
CCCCCn1cc(CCC(=O)Nc2ccc(Oc3cccnc3)cc2)c2ccccc21	none (no result: bovine MsrA act, PKA-R1A activ, PKA-R2B activ, SUMO Mot1 rescue)
COc1ccc(-c2cc(NC(=O)Cc3c[nH]c4ccccc34)ccc2Nc2cccnc2)c(OC)c1	none (no result: bovine MsrA act, PKA-R1A activ, PKA-R2B activ, SUMO Mot1 rescue)
Cc1ccc(C2c3[nH]c4ccccc4c3C[C@H]3C(=O)N(c4ccccc4C(=O)N4CCC[C@H]4C(=O)O)C(=O)N23)cc1 (stereo partly specified)	SUMO Mot1 rescue 604.8
